These results are taken from PubChem BioAssay AID2069 (Sanford-Burnham Center for Chemical Genomics, 2009).

For orientation: inhibition means the change of the read-out against control, counted positive when it falls.

Structures are written as SMILES. Screen size: about 1,200 compounds; about 210 (18%) were called active. No stated cut-off is given here; in the data, active means inhibition above about 30%; inactive means the rest. Not all results are given here.

The nature of this assay: HTRF signal interference by compounds, confirmation, artefact control for SUMOylation inhibitor project, biochemical, uHTS (AID 2069). The following applies: HTRF interference counterscreen, fluorescence, at 35 µM, stronger effect = higher value.
For `CCCCCC(=O)Nc1ccc(-c2cn3cccnc3n2)cc1`, the inhibition was 49.3% (active). Take `CCOC(=O)C1CCCN(c2cc(NCCCO)c([N+](=O)[O-])c3nonc23)C1` (stereo not given): the inhibition was -8.1% (inactive). In the case of `CCOc1ccc(/C=C2/SC(=S)N(CCC(=O)Nc3ccc(C(=O)O)cc3)C2=O)cc1` it was 4.55% (inactive). In the case of `O=C(NCCNc1ccc2ccccc2c1)c1cccn2c(=O)c3sccc3nc12` it was 5.05% (inactive); in that of `O=C(O)c1cccc([N+](=O)[O-])c1C(=O)Nc1cccc2ccccc12`, -3.8% (inactive); in that of `CCc1ccccc1NC(=O)Nc1cccn(Cc2ccccc2F)c1=O`, -9.65% (inactive). For the molecule `CCOc1ccc(NC(=O)c2ccc(NC(=O)c3ccc(CN4CCOCC4)cc3)cc2)cc1`, the inhibition was 5.55% (inactive). In the case of `COC(=O)c1c(C)oc(C)c1S(=O)(=O)NC(C)(C)C` it was 3.5% (inactive); in that of `Cc1[nH][nH]c(=O)c1C(c1c(C)[nH][nH]c1=O)c1cn(Cc2cccc3ccccc23)c2ccccc12`, -32.7% (inactive). In the case of `COCCn1c(N)c(C(=O)NCC2CCCO2)c2nc3ccccc3nc21` (stereo not given) it was 42.4% (active); in that of `CCCN(CC1CC1)c1nc(N)c2c(N)nc(OC)cc2c1C#N`, 10.2% (inactive). In the case of `C=CCc1cccc(/C=N/NC(=O)CNc2cccc3ccccc23)c1O` it was 4.7% (inactive); in that of `COc1ccccc1Oc1c(C)oc2cc(OC(=O)c3ccco3)ccc2c1=O`, 36.7% (active).

Turning to `CCN(CC)C(=O)COc1ccc2oc(-c3ccco3)cc(=O)c2c1`, the inhibition was 43.6% (active). In the case of `CCN(c1ccccc1)c1cc2ccccc2c(=O)[nH]1` it was 37% (active); in that of `O=[N+]([O-])c1ccc2nc(CCCc3nc4ccc([N+](=O)[O-])cc4[nH]3)[nH]c2c1`, 28.1% (inactive).

Consider `Nc1nnc(-c2cc3c(ccc4ccccc43)oc2=O)s1`, for which the inhibition was 30.1% (active). In the case of `O=c1c(=Nc2ccccc2O)c(=O)c2ccccc12` it was -6.7% (inactive). Consider `O=C(CC1Nc2cccc3cccc(c23)NC1=O)Nc1ccccc1` (stereo not given), for which the inhibition is -22.9% (inactive).

With `Nc1ccc(Br)c2cccnc12`, the inhibition is 11.4% (inactive). Take `CN(C)C=Nc1ccc2nn(-c3ccccc3)nc2c1`: the inhibition was 58.8% (active). Consider `Cc1ccc(S(=O)(=O)NNC(=O)Nc2cccc3ccccc23)cc1`, for which the inhibition was 4.05% (inactive). In the case of `O=C(NN1C(=O)/C(=C/C=C/c2ccco2)SC1=S)c1ccncc1` it was 16.8% (inactive). With `CC1=NN(c2ccc(F)cc2)C(=O)C1C(c1cccc(O)c1)c1c(C)[nH]n(-c2ccc(F)cc2)c1=O` (stereo not given), the inhibition is -9.8% (inactive). In the case of `O=C(Nc1ccc(F)cc1)C(=O)c1c(O)[nH]c2ccc([N+](=O)[O-])cc12` it was -2.85% (inactive). In the case of `COc1ccc(/C=C(\C#N)C(=O)OCC(=O)NCc2ccccc2Cl)cc1` it was 6.4% (inactive); in that of `CCN(Cc1cc(=O)n2ccsc2n1)c1cccc2ccccc12`, 1.45% (inactive); in that of `O=C(Nc1nc(-c2ccccc2)cs1)c1ccccc1NS(=O)(=O)c1ccc(F)cc1`, 9.2% (inactive). On to `O=C1c2ccccc2C(=O)C12OC2c1ccc(Cl)cc1` (stereo not given), for which the inhibition was 4.4% (inactive). In the case of `CN(C)/C=N/c1nc2nccc(-c3cccc(Cl)c3)n2n1` it was 57.1% (active); in that of `COc1ccc2nc3ccccc3nc2c1N`, -67.2% (inactive); in that of `Cc1cccc(NC2=C(NCCO)C(=O)c3ccccc3C2=O)c1`, -25.1% (inactive). In the case of `Nc1c(C(=O)N/N=C/c2cccnc2)oc2nc(-c3ccco3)cc(-c3ccco3)c12` it was 20% (inactive); in that of `O=C1/C(=C/c2coc3ccc(O)cc3c2=O)SC(=S)N1c1ccccc1`, 4.9% (inactive); in that of `Cc1ccc(NC(=O)CN2C(=O)S/C(=C/c3ccc(-c4cc(C(=O)O)ccc4C)o3)C2=O)cc1C`, 37.2% (active).

As for `O=C(N/N=C/c1ccc([N+](=O)[O-])o1)c1cc2c(ccc3ccccc32)o1`, the inhibition was 20.9% (inactive). Turning to `Cc1ccccc1-c1nc2cc(N)ccc2o1`, the inhibition is 46.2% (active). In the case of `COc1ccc(-n2c(CNc3ccc(C)cc3)nnc2SCC(=O)Nc2nc(-c3ccccc3)cs2)cc1` it was -1.4% (inactive); in that of `CCOC(=O)Cn1c2ccc(OC)cc2c2nc3ccccc3nc21`, 53.6% (active). As to `CCOC(=O)C1CC(=O)c2cc(OC)c(OC)cc2C1` (stereo not given), the inhibition is -1.1% (inactive).

For the molecule `CCOc1cc(CNc2ccccc2SC)ccc1O`, the inhibition is -6.3% (inactive). For `C=CCn1c(N)c(C(=O)NCC2CCCO2)c2nc3ccccc3nc21` (stereo not given), the inhibition is 42.5% (active). Take `O=[N+]([O-])c1c(NCCO)cc(N2CCCCCC2)c2nonc12`: the inhibition was 22.4% (inactive). In the case of `O=C(NC1(O)C(=O)c2ccccc2C1=O)c1c(Cl)cccc1Cl` it was 50.4% (active); in that of `NC(=O)CC(NC(=O)Cc1ccc(Br)cc1)c1ccc(NCCc2ccccc2F)c([N+](=O)[O-])c1` (stereo not given), 5.95% (inactive). In the case of `CCc1ccc2nc(NC(=O)c3ccc4c(=O)[nH]c(CN5CCOCC5)nc4c3)sc2c1` it was 29.9% (inactive).

Regarding `NC(=O)c1sc2nc(-c3ccco3)ccc2c1N`, the inhibition is 41.8% (active). As for `O=C(O)/C=C/C(=O)Nc1ccc(O)cc1`, the inhibition is -0.1% (inactive). In the case of `O=C(Nc1cccc2cccc(NC(=O)c3ccco3)c12)c1ccco1` it was -6.45% (inactive); in that of `Nc1nc(-c2ccco2)c(-c2ccco2)s1`, -13.2% (inactive); in that of `Oc1ccc(NC(=S)Nc2ccc(O)cc2)cc1`, 19.6% (inactive). In the case of `Cc1ccc(NC(=O)CCC(=O)OCC(=O)c2ccc(-c3ccccc3)cc2)cc1` it was -1.75% (inactive); in that of `CC(C)(C)c1cnnn1-c1cccc([N+](=O)[O-])c1`, 6.3% (inactive). In the case of `O=C1CC(N2CCOCC2)=NN1c1ccc([N+](=O)[O-])cc1` it was -12.8% (inactive). On to `O=C(O)CCCN1C(=O)/C(=C/C=C/c2ccco2)SC1=S`, for which the inhibition was 11.7% (inactive). In the case of `COc1ccc(S(=O)(=O)/N=C2/NC(=O)/C(=C\c3ccco3)S2)cc1` it was -10.3% (inactive); in that of `CCc1ccc(NC(=O)NNC(=O)c2cc3ccccc3cc2O)cc1`, 8.2% (inactive); in that of `COc1ccc(-c2csc(CCN3N=C(C)CC3=O)n2)cc1`, -4.6% (inactive).

Take `O=c1nc2s/c(=C\c3ccco3)c(=O)n2nc1Cc1ccc(F)cc1`: the inhibition is -3.1% (inactive).

`COc1cccc(-c2nc(SCC(=O)Nc3nc(-c4ccccc4)c(C)s3)[nH]c(=O)c2C#N)c1`: the inhibition is -0.65% (inactive).
